Measured values from PubChem BioAssay (NCATS).
Inconclusive results are not listed. Calls of active or inactive are those of the source. Calls come from the whole dose curve; as a rule, active = well fitted cell-killing curve with a large enough effect; inconclusive = small, poorly fitted or top-dose-only effect, or effect the other way; inactive = flat fitted curve, though single readings scatter.

Experiments:
Assay in all cases: Primary qHTS to identify gynecologic anti-cancer compounds using libraries of approved drugs and bioactive compounds (AID 1345084); note: nearly all actives have a fitted effect of over 55% in size
Conditions in all cases: Gynecologic cancer cell panel viability, ATPlite luminescence, 48 h; series mostly up to 57.5 µM
JEG-3 = tested on: JEG-3
Summary of the method: (§1)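 Five-point cytotoxicity, 48 h drug exposure at 37 C, 5% CO2, on cells seeded 16 h beforehand. ATP content read by ATPlite luminescence.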

OV90 = tested on: OV90
Summary of the method: as §1

PA-1 = tested on: PA-1
Summary of the method: as §1

SKOV3 = tested on: SKOV3
Summary of the method: as §1

Tov-21-G = tested on: Tov-21-G
Summary of the method: as §1

Tov112D = tested on: Tov112D
Summary of the method: as §1
% is set by controls: 0 for no effect and ±100 for the full control effect.

O=C(O)Cc1cn(C2OCC(O)C(O)C2O[C@@H]2O[C@H](CO)[C@@H](O)[C@H](O)[C@H]2O)c2ccccc12 (stereo not given in full)
inactive: Potency (JEG-3) | Potency (OV90) | Potency (PA-1) | Potency (SKOV3) | Potency (Tov-21-G) | Potency (Tov112D)

C=C(F)c1sc(CNCCCNc2cc(=O)c3ccccc3[nH]2)c(C)c1Br
inactive: Potency (JEG-3) | Potency (OV90) | Potency (PA-1) | Potency (SKOV3) | Potency (Tov-21-G) | Potency (Tov112D)

CC(=O)/C=C/[C@H]1[C@](C)(O)[C@@H](O)[C@H](OC(C)=O)C2C(C)(C)CCC[C@@]21C (stereo not given in full)
inactive: Potency (JEG-3) | Potency (OV90) | Potency (PA-1) | Potency (SKOV3) | Potency (Tov-21-G) | Potency (Tov112D)

COC(=O)C1=CO[C@@H](O)C2C(CO)=CCC12 (stereo not given in full)
inactive: Potency (JEG-3) | Potency (OV90) | Potency (PA-1) | Potency (SKOV3) | Potency (Tov-21-G) | Potency (Tov112D)

COc1ccc(CCO[C@@H]2O[C@H](CO[C@@H]3OC[C@H](O)[C@H](O)[C@H]3O)[C@@H](O)[C@H](O)[C@H]2O)cc1
inactive: Potency (JEG-3) | Potency (OV90) | Potency (PA-1) | Potency (SKOV3) | Potency (Tov-21-G) | Potency (Tov112D)

CC1(C(=O)O)CCCC2(C)C3CCC4CC3(CCC12)CC4=O (stereo not given)
inactive: Potency (JEG-3) | Potency (OV90) | Potency (PA-1) | Potency (SKOV3) | Potency (Tov-21-G) | Potency (Tov112D)

CC1(O)CCCC2(C)C1CCC13CC(CO)C(CCC12)C3 (stereo not given)
inactive: Potency (JEG-3) | Potency (OV90) | Potency (PA-1) | Potency (SKOV3) | Potency (Tov-21-G) | Potency (Tov112D)

CC(=O)OC[C@@]12C(=O)C[C@@H](C)[C@]3(C[C@@H](c4ccoc4)O[C@H]3OC(C)=O)[C@H]1CCC[C@]21CO1
inactive: Potency (JEG-3) | Potency (OV90) | Potency (PA-1) | Potency (SKOV3) | Potency (Tov-21-G) | Potency (Tov112D)

C[C@@H]1O[C@@H](OC[C@H]2O[C@@H](Oc3cc(O)cc4c3C(=O)C(O)(Cc3ccc(O)cc3)O4)[C@H](O)[C@@H](O)[C@@H]2O)[C@H](O)[C@H](O)[C@H]1O (stereo not given in full)
inactive: Potency (JEG-3) | Potency (OV90) | Potency (PA-1) | Potency (SKOV3) | Potency (Tov-21-G) | Potency (Tov112D)

N#Cc1ccc2[nH]cc(CCCCN3CCN(c4ccc5oc(C(N)=O)cc5c4)CC3)c2c1
inactive: Potency (JEG-3) | Potency (OV90) | Potency (PA-1) | Potency (SKOV3) | Potency (Tov-21-G) | Potency (Tov112D)

COC(=O)c1c(C)cc(OC(=O)c2c(C)cc(OC)cc2OC)cc1O[C@@H]1O[C@H](CO)[C@@H](O)[C@H](O)[C@H]1O
inactive: Potency (JEG-3) | Potency (OV90) | Potency (PA-1) | Potency (SKOV3) | Potency (Tov-21-G) | Potency (Tov112D)

CC/C=C\[C@H](O)[C@H](O)C1=C(C)C(=O)[C@]2(O1)C(=O)N[C@@](OC)(C(=O)c1ccccc1)[C@@H]2O
inactive: Potency (JEG-3) | Potency (OV90) | Potency (PA-1) | Potency (SKOV3) | Potency (Tov-21-G) | Potency (Tov112D)

C=C1CCC2C(C)(C(=O)OC)CCCC2(C)C1CCC(C)CC(=O)O (stereo not given)
inactive: Potency (JEG-3) | Potency (OV90) | Potency (PA-1) | Potency (SKOV3) | Potency (Tov-21-G) | Potency (Tov112D)

C=C1CC[C@@H]2[C@@](C)(CO[C@@H]3O[C@H](CO)C(O)[C@H](O)C3O)[C@H](O)CC[C@@]2(C)[C@@H]1CC/C(C)=C/CO (stereo not given in full)
inactive: activity change, negative = cytotoxicity (JEG-3) 2.39% [at 11.6 µM] | activity change, negative = cytotoxicity (OV90) 6% [at 11.6 µM] | activity change, negative = cytotoxicity (PA-1) 7% [at 11.6 µM] | activity change, negative = cytotoxicity (SKOV3) -9.26% [at 11.6 µM] | activity change, negative = cytotoxicity (Tov-21-G) 4.35% [at 11.6 µM] | activity change, negative = cytotoxicity (Tov112D) 4.42% [at 11.6 µM]

C[C@H](Oc1ccc(S(C)(=O)=O)cc1C(=O)N1CCN(c2ncc(C(F)(F)F)cc2F)CC1)C(F)(F)F
inactive: Potency (JEG-3) | Potency (OV90) | Potency (PA-1) | Potency (SKOV3) | Potency (Tov-21-G) | Potency (Tov112D)

O=C(/C=C/c1ccc(O)cc1)OC1[C@H](O)CC(O)(C(=O)O)C[C@H]1O (stereo not given in full)
inactive: Potency (JEG-3) | Potency (OV90) | Potency (PA-1) | Potency (SKOV3) | Potency (Tov-21-G) | Potency (Tov112D)

C[C@@H]1C(=O)O[C@H]2[C@@H](O)C34[C@H]5C[C@@H](C(C)(C)C)C36[C@@H](OC(=O)[C@@H]6O)O[C@@]4(C(=O)O5)[C@@]12O (stereo not given in full)
inactive: Potency (JEG-3) | Potency (OV90) | Potency (PA-1) | Potency (SKOV3) | Potency (Tov-21-G) | Potency (Tov112D)

C=CC1(C)C=C2CCC3C(C)(C)C(O[C@@H]4O[C@@H](CO)[C@H](O)[C@H]4O)CCC3(C)C2CC1O[C@@H]1O[C@H](C)[C@H](O)[C@H](O)[C@H]1O (stereo not given in full)
inactive: Potency (JEG-3) | Potency (OV90) | Potency (PA-1) | Potency (SKOV3) | Potency (Tov-21-G) | Potency (Tov112D)

OC[C@H]1O[C@@H](OCCc2ccc(O)cc2)[C@H](O[C@@H]2OC[C@](O)(CO)[C@H]2O)[C@@H](O)[C@@H]1O
inactive: Potency (JEG-3) | Potency (OV90) | Potency (PA-1) | Potency (SKOV3) | Potency (Tov-21-G) | Potency (Tov112D)

CC(C)(O)/C=C/C1=CC(=O)[C@@](C)(O)C[C@H]1O
inactive: Potency (JEG-3) | Potency (OV90) | Potency (PA-1) | Potency (SKOV3) | Potency (Tov-21-G) | Potency (Tov112D)
